In PubChem BioAssay (Tox21):
Results filed as inconclusive are left out. Where a call stands in place of a potency, no number is given. Activity calls are given as the source filed them. Calls come from the whole dose curve.

Assay: p53 small molecule agonists, cell-based qHTS assay with human liver microsomes (AID 1963577);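 note: p53 response element beta-lactamase reporter cells with liver microsomes plus NADPH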
Details: HCT-116 p53RE-bla with human liver microsomes, ratio, 16 h; series mostly up to 66 µM
Procedure, shortened: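 Steps: plate p53RE-bla cells, incubate 5 h at 37 C; add compound in DMSO; add microsomes (0.5 mg/mL final) and NADPH (0.5 mg/mL final); incubate 16 h at 37 C; add LiveBLAzer, 2 h RT; read fluorescence.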

CCN(CCO)CCn1c(Cc2ccccc2)nc2c1c(=O)n(C)c(=O)n2C
Potency: inactive
